These results are taken from PubChem BioAssay AID1851 (National Center for Advancing Translational Sciences (NCATS), 2009).

The structures appear in SMILES notation. Among all 16,000 compounds or so, about 5,800 (36%) were called active. About 23% were inconclusive and are not listed. The list shows a part of the results. A number with no mark means an inactive call. The call rests on the fitted dose curve; in most records, active means well fitted curve in the direction sought with a large enough effect; inconclusive means small, poorly fitted or top-dose-only effect, or effect the other way; inactive means no such curve, though single readings can be large or run the other way.
On the % scale 0 is the no-effect control and ±100 the full control effect.

In this assay the target is Cytochrome P450 2C19 (Homo sapiens) (UniProt P33261). The experiment in a line: Cytochrome panel assay with activity outcomes. To be noted: recombinant CYP, pro-luciferin dealkylation, luminescence, p450-cyp2c19; series mostly up to 57.1 µM.
Cytochrome P450 2C19 (Homo sapiens), sequence (P33261 whole entry, looked up): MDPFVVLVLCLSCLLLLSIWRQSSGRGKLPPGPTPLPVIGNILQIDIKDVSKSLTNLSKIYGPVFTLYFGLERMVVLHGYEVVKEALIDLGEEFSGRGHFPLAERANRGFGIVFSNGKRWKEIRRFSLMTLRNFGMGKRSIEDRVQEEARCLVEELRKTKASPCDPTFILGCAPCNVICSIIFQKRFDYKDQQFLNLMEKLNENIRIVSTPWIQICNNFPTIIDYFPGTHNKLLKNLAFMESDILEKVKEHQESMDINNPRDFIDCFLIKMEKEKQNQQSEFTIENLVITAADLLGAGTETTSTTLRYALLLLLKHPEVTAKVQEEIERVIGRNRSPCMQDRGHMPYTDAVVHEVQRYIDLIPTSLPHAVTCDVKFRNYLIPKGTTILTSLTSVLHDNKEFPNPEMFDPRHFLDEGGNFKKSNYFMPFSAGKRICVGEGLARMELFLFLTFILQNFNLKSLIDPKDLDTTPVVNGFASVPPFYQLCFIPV
`Cc1ccc(NC(=S)Nc2ccc(Br)cc2)cc1`: the AC50 was 562 nM (active).

With `Nc1cc(C(=O)O)[nH]c(=O)n1`, the activity, negative = inhibition was 35.4% [at 11.4 µM].

Turning to `Cc1nnc(S(=O)(=O)c2ccc(N=Nc3c(N)nc(N)nc3N)cc2)s1`, the activity, negative = inhibition is 32.1% [at 11.4 µM]. As for `CC(C)=NOC[C@@H](O)COCc1ccco1`, the activity, negative = inhibition was -10.6% [at 11.4 µM]. Regarding `CCOC(=O)c1cnc(SCCc2ccccc2)nc1N`, the AC50 is 7940 nM (active).

Regarding `COc1cc(NCCC(=O)O)c2ncccc2c1`, the activity, negative = inhibition is -14.2% [at 11.4 µM].

On to `OC[C@H](S)CS`, for which the activity, negative = inhibition was -35.3% [at 11.4 µM]. Consider `C/C(=N\NC(=S)Nc1cccc(C)c1)c1ccccc1`, for which the AC50 was 447 nM (active). On to `C=C(C)COc1ccc2c(c1)CCC1C2CC[C@]2(C)C(=O)/C(=N/O)CC12` (some centres undefined), for which the activity, negative = inhibition was 19.2% [at 11.4 µM]. Still for that read-out and setting: the same measure for `O=C(O)CCCSc1ccccc1`: 31.6% [at 11.4 µM]. As for `CCCCc1cc2ccccc2c(OCCN(C)C)n1`, the activity, negative = inhibition was -31.4% [at 25.6 µM]. Regarding `Cc1ccc(C(=O)CN(C(=O)c2ccc(Cl)cc2)N2C(=O)c3ccccc3C2=O)cc1`, the AC50 was 15800 nM (active). As to `CC(C)(C)N1C(=O)[C@H]2[C@H]3[C@H](O)[C@H](O)C/C(=N/NC(=O)OCc4ccccc4)[C@@H]3CC[C@@H]2C1=O`, the activity, negative = inhibition was 6.74% [at 11.4 µM]. On to `CC(C)(C)N1C(=O)[C@H]2[C@@H]3[C@H](O)C=CC(=O)[C@H]3CC[C@H]2C1=O`, for which the activity, negative = inhibition was 23.7% [at 11.4 µM]. Take `CCCNC(=O)NS(=O)(=O)c1ccc(Cl)cc1`: the activity, negative = inhibition was -5.17% [at 25.6 µM].

For `NC(N)=NC[C@@H]1COC2(CCCCC2)O1`, the activity, negative = inhibition is 0.253% [at 25.6 µM].

For the compound `CC1(C)O[C@@H]2C[C@H]3[C@H]4C[C@H](F)C5=CC(=O)CC[C@]5(C)[C@@H]4[C@H](O)C[C@]3(C)[C@]2(C(=O)CO)O1`, the activity, negative = inhibition was 18.6% [at 25.6 µM]. Take `Nc1nc(SCc2ccccc2)c2ncn(Cc3ccccc3)c2n1`: the AC50 is 2510 nM (active). `O=C1C2C3C=CC(C3)C2C(=O)N1/N=C/c1cn(Cc2ccc(F)cc2)c2ccccc12` (centres undefined): the AC50 was 11200 nM (active).

With `O=C(NNC(=S)NCc1ccco1)c1ccc(Cl)s1`, the AC50 is 7940 nM (active).

Regarding `Oc1ccc(Cl)cc1Cc1cc(Cl)cc(Cc2cc(Cl)ccc2O)c1O`, the AC50 was 1260 nM (active). Turning to `O=C1C2=CC[C@H]3C(=O)N(c4cccc(Oc5ccccc5)c4)C(=O)[C@@H]3[C@@H]2[C@H](O)[C@@H]2O[C@H]12`, the activity, negative = inhibition is 2.5% [at 11.4 µM].
